Assay [1] in a line: qHTS assay to identify aromatase inhibitors - cell viability counter screen (AID 743084;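 note: cells stimulated with testosterone during compound exposure; nearly all actives have a fitted effect of over 55% in size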). (In general: Quantitative high-throughput screening tests each substance at several concentrations.)
Assay [2] deals with Aryl hydrocarbon receptor (Homo sapiens) (UniProt P35869). Briefly: qHTS assay to identify small molecule that activate the aryl hydrocarbon receptor (AhR) signaling pathway (AID 743085).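 For activation: HG2L7.5c1 human HepG2 liver cells with stably integrated DRE-driven firefly reporter; series mostly up to about 70 µM.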 Note: nearly all actives have a fitted effect of over 15% in size. Note: potency is the fitted concentration of half-maximal effect. The gist of the method:
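Measured in HG2L7.5c1 cells: CellTiter-Fluor signal (30 min incubation, 37C) for viability, then luciferase luminescence (30 min, room temperature). Compound contact time was 24 h at 37C, following a 5 h pre-incubation.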

Assay [3] is described as follows: qHTS assay to identify small molecule that activate the aryl hydrocarbon receptor (AhR) signaling pathway - cell viability counter screen (AID 743086).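 Note: HepG2 liver cells carrying the AhR DRE luciferase reporter; series mostly up to about 70 µM; nearly all actives have a fitted effect of over 45% in size.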 An outline of the steps:
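HepG2-AhR-luc (HG2L7.5c1) cells, 4000/well, were preincubated 5 h at 37C, exposed to compound in qHTS format for 24 hr at 37C, then given CellTiter-Fluor for 30 min; viability was read as fluorescence in the reporter wells.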

The target of assay [4] is Peroxisome proliferator-activated receptor gamma (Homo sapiens) (UniProt P37231). Nature of the assay: qHTS assay to identify small molecule agonists of the peroxisome proliferator-activated receptor gamma (PPARg) signaling pathway (AID 743094; active = well fitted activation curve with a large enough effect in the signal ratio in the repeat runs, not every such curve was filed as active; the % refers to the signal ratio). An outline of the steps:
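HEK293H PPARg-bla cells, 5 h settle at 37C/5% CO2; compound (DMSO) 17 h, 37C; B/G FRET substrate 1 h RT; fluorescence intensity read-out. qHTS format.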

The nature of assay [5]: qHTS assay to identify small molecule antagonists of the peroxisome proliferator-activated receptor gamma (PPARg) signaling pathway - cell viability counter screen (AID 743194). Note: nearly all actives have a fitted effect of over 55% in size. Conditions: Potency: co-treated with 50 nM rosiglitazone unless noted. The gist of the method:
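PPARg-UAS-bla HEK293H cells were plated, rested 5 h at 37 C, then treated with compounds plus rosiglitazone (50 nM final) for 17 h at 37 C; viability was then read by CellTiter-Glo luminescence after 30 min at room temperature.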

Assay [6] in a line: qHTS assay for small molecule agonists of the antioxidant response element (ARE) signaling pathway - cell viability counter screen (AID 743203; calls by dose curve; note: nearly all actives have a fitted effect of over 55% in size; note: potency is the fitted concentration of half-maximal effect). An outline of the steps: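 Luminescence read-out (CellTiter-Glo, 30 min at room temperature) measured cell viability in the same wells as the ARE beta-lactamase reporter. HepG2 ARE-bla cells were treated with compounds for 16 hrs at 37C/5% CO2.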

A short description of assay [7]: qHTS assay for small molecule activators of the heat shock response signaling pathway - cell viability counter screen (AID 743209). Note: nearly all actives have a fitted effect of over 50% in size. The gist of the method: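 HSE-bla HeLa; 1500 cells/well; overnight 37 C, 5% CO2; compound 5 h 37 C; LiveBLAzer B/G substrate 2.5 h RT; CellTiter-Glo 30 min RT; luminescence.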
The nature of assay [8]: qHTS assay for small molecule activators of the heat shock response signaling pathway (AID 743210; active = well fitted activation curve with a large enough effect in the signal ratio in the repeat runs, with a control signal flat, not every such curve was filed as active; the % refers to the signal ratio; note: series mostly up to about 63 µM). An outline of the steps: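 Heat shock element–beta-lactamase HeLa reporter cells; qHTS with compounds for 5 h at 37 C; detection by FRET substrate fluorescence after 2.5 h at RT.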
The target in assay [9] is Peroxisome proliferator-activated receptor gamma (Homo sapiens) (UniProt P37231). Briefly: qHTS assay to identify small molecule antagonists of the peroxisome proliferator-activated receptor gamma (PPARg) signaling pathway (AID 743191; calls by dose curve; note: nearly all actives have a fitted effect of over 30% in size; note: potency is the fitted concentration of half-maximal effect). An outline of the steps:
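GeneBLAzer PPARg UAS-bla HEK293H cells carrying a UAS-driven beta-lactamase reporter were plated at 3000 cells/well, preincubated 5 h at 37C, then given compound for 17 h at 37C; LiveBLAzer B/G FRET substrate was read after 1 h at room temperature.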

A short description of assay [10]: qHTS assay for small molecule agonists of the antioxidant response element (ARE) signaling pathway (AID 743202; active = well fitted activation curve with a large enough effect in the signal ratio in the repeat runs, not every such curve was filed as active; the % refers to the signal ratio; note: potency is the fitted concentration of half-maximal effect). An outline of the steps: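 Following a 16 h, 37 C exposure of reporter HepG2 cells (ARE-driven beta-lactamase, 2,000 cells/well) to compounds, FRET substrate was applied for 2 h at room temperature and fluorescence intensity recorded.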

Several values for one entry are separate records, joined by “and”; a condition that tells them apart may be missing. Equal values may be shown once. Records with an inconclusive call do not appear. A structure can be active in one record and inactive in another. Activity calls are given as the source filed them. Unless noted, calls come from the whole dose curve; as a rule, active = well fitted curve in the direction sought with a large enough effect in the repeat runs; inconclusive = weak or mixed curves; inactive = no such curve, though single readings can be large; an effect the other way counts as inactive or inconclusive.

Chain of Aryl hydrocarbon receptor (Homo sapiens) (P35869 whole entry, looked up): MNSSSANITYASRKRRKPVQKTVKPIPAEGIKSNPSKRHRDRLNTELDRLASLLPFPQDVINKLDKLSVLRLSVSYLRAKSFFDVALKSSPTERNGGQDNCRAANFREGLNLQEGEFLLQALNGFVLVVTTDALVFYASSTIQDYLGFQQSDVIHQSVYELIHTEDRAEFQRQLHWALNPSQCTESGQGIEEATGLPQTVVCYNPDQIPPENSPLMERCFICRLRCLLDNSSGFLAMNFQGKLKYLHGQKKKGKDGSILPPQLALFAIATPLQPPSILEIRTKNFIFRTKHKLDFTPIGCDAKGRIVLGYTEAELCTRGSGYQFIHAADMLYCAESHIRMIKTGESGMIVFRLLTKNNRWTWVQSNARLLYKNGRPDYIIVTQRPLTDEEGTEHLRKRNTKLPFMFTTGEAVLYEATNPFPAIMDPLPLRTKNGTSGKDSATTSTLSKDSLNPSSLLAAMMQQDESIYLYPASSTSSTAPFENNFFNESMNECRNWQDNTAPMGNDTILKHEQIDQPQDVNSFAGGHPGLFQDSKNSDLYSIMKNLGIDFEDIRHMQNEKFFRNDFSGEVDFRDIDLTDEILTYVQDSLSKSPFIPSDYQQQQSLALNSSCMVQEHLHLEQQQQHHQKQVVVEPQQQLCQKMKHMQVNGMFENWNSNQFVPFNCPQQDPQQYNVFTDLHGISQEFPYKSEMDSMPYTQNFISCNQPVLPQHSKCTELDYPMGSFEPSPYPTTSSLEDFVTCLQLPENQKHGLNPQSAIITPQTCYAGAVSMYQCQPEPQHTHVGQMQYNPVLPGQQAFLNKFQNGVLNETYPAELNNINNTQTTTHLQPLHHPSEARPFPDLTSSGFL
Chain of Peroxisome proliferator-activated receptor gamma (Homo sapiens) (P37231 whole entry, looked up): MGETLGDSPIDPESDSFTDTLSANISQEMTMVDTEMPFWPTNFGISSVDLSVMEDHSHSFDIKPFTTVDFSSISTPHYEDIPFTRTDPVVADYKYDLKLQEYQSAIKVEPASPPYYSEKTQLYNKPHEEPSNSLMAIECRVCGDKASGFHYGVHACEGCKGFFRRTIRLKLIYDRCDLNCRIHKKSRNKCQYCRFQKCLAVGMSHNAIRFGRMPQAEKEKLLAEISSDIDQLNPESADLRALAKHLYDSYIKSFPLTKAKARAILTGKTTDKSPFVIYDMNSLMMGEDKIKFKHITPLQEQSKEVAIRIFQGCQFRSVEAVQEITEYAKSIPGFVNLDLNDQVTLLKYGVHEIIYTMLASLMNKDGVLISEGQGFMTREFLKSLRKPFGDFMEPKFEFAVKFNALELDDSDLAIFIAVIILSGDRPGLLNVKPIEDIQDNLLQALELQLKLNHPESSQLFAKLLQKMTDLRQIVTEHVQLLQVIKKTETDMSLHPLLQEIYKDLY

Regarding `CSc1nc(NC(C)C)nc(NC(C)C)n1`, the Potency entry in assay [1], in assay [2], in assay [3], in [4], in assay [5] and in assay [6] was “inactive” throughout. In addition, the Potency result in [7] and in assay [8] was “inactive” throughout.
On to `CS(=O)(=O)NC(=O)c1cc(Oc2ccc(C(F)(F)F)cc2Cl)ccc1[N+](=O)[O-]`, for which the Potency result in assay [1], in [2], in [3], in assay [4], in assay [5] and in assay [6] was “inactive” in each case. Moreover, the Potency entry in assay [7] and in [8] was “inactive” in each case.
As for `C[N+](C)(C)CC(=O)O`, the Potency result in [1], in [2], in assay [3], in assay [4], in [9] and in [10] was “inactive” each time. Further, the Potency entry in assay [6] and in assay [7] was “inactive” each time.
On to `Cc1ccc([N+](=O)[O-])cc1`, for which the Potency entry in assay [1], in assay [2], in assay [3], in assay [4], in assay [9] and in assay [10] was “inactive” throughout. For the same compound, the Potency entry in [6], in [7] and in assay [8] was “inactive” throughout.
On to `Cc1ccc(N=CN(C)C=Nc2ccc(C)cc2C)c(C)c1`, for which the Potency entry in [1], in assay [3], in assay [4], in [9], in assay [6] and in assay [7] was “inactive” each time. In addition, in assay [8], the Potency entry is “inactive”. In assay [2], the Potency result is “inactive and 48.8 µM (active)”.
Regarding `COC(=O)Nc1nc2ccccc2[nH]1`, the Potency result in [1], in assay [3], in [4], in [9], in [6] and in assay [7] was “inactive” each time. For the same compound, in assay [8], the Potency entry is “inactive”. Further, the Potency in [2] was 24.3 µM (active).
With `ClC(Cl)=C(Cl)C(Cl)=C(Cl)Cl`, the Potency entry in [1], in assay [2], in assay [3], in assay [4], in [9] and in assay [6] was “inactive” in each case. Moreover, the Potency result in [7] and in assay [8] was “inactive” throughout.
Take `COP(=O)(NC(C)=O)SC` (stereo unspecified): the Potency entry in assay [1], in [2], in assay [3], in assay [4], in assay [9] and in assay [5] was “inactive” throughout. The Potency result in assay [6], in [7] and in assay [8] was “inactive” throughout.
As for `Clc1ccccc1-c1nnc(-c2ccccc2Cl)nn1`, the Potency result in [1], in assay [2], in assay [3], in assay [4], in [9] and in [10] was “inactive” in each case. The Potency result in [6], in assay [7] and in [8] was “inactive” each time.
Turning to `Clc1cccc(Cl)c1`, the Potency entry in [1], in assay [2], in [3], in [4], in [9] and in assay [10] was “inactive” in each case. The Potency entry in assay [6], in assay [7] and in assay [8] was “inactive” throughout.
For `C[N+](C)(C)CC(=O)[O-]`, the Potency entry in assay [1], in assay [2], in [3], in [4], in assay [5] and in [10] was “inactive” throughout. For the same compound, the Potency entry in assay [6] and in assay [7] was “inactive” in each case.
With `COP(=S)(OC)Oc1ccc(Sc2ccc(OP(=S)(OC)OC)cc2)cc1`, the Potency result in [1], in assay [2], in assay [3], in assay [4], in assay [5] and in assay [10] was “inactive” each time. The Potency entry in assay [7] was “inactive”. In [6], the Potency was 43.3 µM (active) and inactive.
Regarding `COP(=S)(OC)Oc1ccc(S(=O)(=O)N(C)C)cc1`, the Potency entry in assay [1], in [2], in assay [3], in assay [4], in [9] and in assay [6] was “inactive” in each case. The Potency entry in [7] and in assay [8] was “inactive” in each case.
Consider `CNC(=O)Oc1cccc2c1OC(C)(C)C2`, for which the Potency entry in assay [1], in assay [2], in assay [3], in assay [4], in [9] and in [6] was “inactive” in each case. For the same compound, the Potency entry in assay [7] and in [8] was “inactive” in each case.
In the case of `CCC1(c2ccc(N)cc2)CCC(=O)NC1=O` (stereo unspecified), the Potency result in assay [1], in assay [2], in [3], in assay [4], in assay [9] and in assay [6] was “inactive” throughout. Further, the Potency entry in assay [7] and in [8] was “inactive” throughout.
On to `CCCCC(C#N)(Cn1cncn1)c1ccc(Cl)cc1` (stereo unspecified), for which the Potency result in assay [1], in assay [2], in assay [3], in assay [4], in assay [9] and in assay [10] was “inactive” each time. Further, the Potency result in assay [6], in assay [7] and in [8] was “inactive” in each case.
On to `COc1ccc(O)c(C(C)(C)C)c1`, for which the Potency entry in [1], in assay [2], in assay [3], in assay [4], in assay [9] and in assay [6] was “inactive” in each case. For the same compound, the Potency entry in assay [7] and in assay [8] was “inactive” throughout.
Regarding `CCOP(=S)(OCC)SCSC(C)(C)C`, the Potency result in [1], in assay [2], in assay [3], in assay [4], in assay [9] and in assay [10] was “inactive” throughout. Moreover, the Potency result in assay [6], in assay [7] and in [8] was “inactive” throughout.
For `Cc1cc(Cl)ccc1N=CN(C)C`, the Potency result in [1], in assay [2], in assay [3], in assay [4], in assay [10] and in [6] was “inactive” throughout. For the same compound, the Potency result in assay [7] is “inactive”.
In the case of `CCOP(=S)(OCC)SCn1c(=O)oc2cc(Cl)ccc21`, the Potency result in assay [1], in assay [3], in assay [4], in assay [9], in assay [6] and in [7] was “inactive” in each case. Further, the Potency result in assay [8] is “inactive”. The Potency is 32.9 µM (active) and 61.1 µM (active) in assay [2]; 9.69 µM (active) in [10].
In the case of `O=S(=O)(O)C(F)(F)C(F)(F)C(F)(F)C(F)(F)C(F)(F)C(F)(F)C(F)(F)C(F)(F)F`, the Potency result in assay [1], in assay [2], in assay [3], in [4], in assay [9] and in [10] was “inactive” each time. In addition, in assay [7], the Potency entry is “inactive”. Moreover, in assay [6], the Potency is 27.3 µM (active).
For `N#CCCCCC#N`, the Potency entry in assay [1], in [2], in assay [3], in assay [4], in assay [9] and in assay [5] was “inactive” each time. In addition, the Potency entry in assay [6], in assay [7] and in [8] was “inactive” in each case.
For the compound `C[C@]12CC[C@H]3[C@@H](CCC4=CC(=O)CC[C@@H]43)[C@@H]1CC[C@@H]2O`, the Potency entry in assay [1], in [2], in assay [3], in assay [4], in assay [6] and in assay [7] was “inactive” throughout. The Potency entry in [8] is “inactive”. Further, the Potency in assay [10] is 34.1 µM (active).
Regarding `O=C1Nc2ccc(Cl)cc2C(c2ccccc2)=NC1O` (stereo unspecified), the Potency entry in assay [1], in [2], in [3], in assay [4], in [6] and in assay [7] was “inactive” throughout. In assay [8], the Potency result is “inactive”. Also, in assay [9], the Potency was 44 µM (active).
`CNC(=S)S`: the Potency result in assay [1], in [2], in [3], in assay [4], in assay [9] and in [6] was “inactive” each time. In addition, the Potency entry in assay [7] was “inactive”.

(Values after PubChem BioAssay (Tox21).)
